Test results reported in PubChem BioAssay.
A number with no mark means an inactive call. For some of these results: Results with a measured potency or affinity are listed apart. The source made the active and inactive calls. Unless noted, no rule for the calls is given here.

Columns and labels:
[1] = antimalarial activity against Dd2 strain (AID 2302;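 active = growth inhibition above 50% at the single 2 µM test dose, taken to imply half-maximal potency below 2 µM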;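 also: 0% = DMSO untreated growth and 100% = chloroquine plus artemisinin killed control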); conditions: P. falciparum Dd2 in RBCs, LDH growth readout, 72 h; at 2 µM; stronger effect = higher value
[2] = HepG2 cytotoxicity, primary screen, cytotoxicity control for P. falciparum antimalarial project, cell-based, ATP luminescence (AID 2303;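 active = inhibition above 50%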;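 also: 0% = DMSO wells and 100% = digitonin-killed cells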); conditions: HepG2 viability, 24-48 h, at 10 µM, stronger effect = higher value
[3] = molecular target: L-lactate dehydrogenase (Plasmodium falciparum (isolate CDC / Honduras)) (UniProt Q27743); assay: PfLDH activity inhibition – cell lysate, 3D7 strain, counter-screen for P. falciparum growth inhibition project (AID 2304);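 also: 0% = vehicle and 100% = reference inhibitor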; conditions: P. falciparum 3D7 crude extract, LDH APAD/NBT absorbance; at 2 µM; stronger effect = higher value
Sequence of L-lactate dehydrogenase (Plasmodium falciparum (isolate CDC / Honduras)) (Q27743 whole entry, looked up): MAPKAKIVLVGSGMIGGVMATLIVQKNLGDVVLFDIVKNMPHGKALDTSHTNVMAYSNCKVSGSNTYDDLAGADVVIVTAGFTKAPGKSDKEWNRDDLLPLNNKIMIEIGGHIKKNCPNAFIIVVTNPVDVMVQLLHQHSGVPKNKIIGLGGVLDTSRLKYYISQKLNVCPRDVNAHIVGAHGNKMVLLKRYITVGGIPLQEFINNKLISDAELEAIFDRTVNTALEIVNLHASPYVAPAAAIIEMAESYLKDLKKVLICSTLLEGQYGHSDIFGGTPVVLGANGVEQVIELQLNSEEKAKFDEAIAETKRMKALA

[4] = inhibition of 3D7 malaria parasite growth – strain 3D7 (AID 2306);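 also: 0% = DMSO wells and 100% = chloroquine plus artemisinin control wells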; conditions: P. falciparum 3D7 erythrocytic growth, LDH absorbance, 72 h; at 2 µM; stronger effect = higher value
[5] = molecular target: Calcium-dependent protein kinase 1 (Plasmodium falciparum (isolate 3D7)) (UniProt P62344); assay: PfCDPK1 kinase inhibitors, biochemical, TCAMS library (AID 1159585; cut-off not given, nearly all actives have IC50 up to about 0.98 µM;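 also: inhibitors leave more ATP so luminescence rises with inhibition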); conditions: recombinant PfCDPK1, Kinase-Glo ATP depletion luminescence
Sequence of Calcium-dependent protein kinase 1 (Plasmodium falciparum (isolate 3D7)) (P62344 whole entry, looked up): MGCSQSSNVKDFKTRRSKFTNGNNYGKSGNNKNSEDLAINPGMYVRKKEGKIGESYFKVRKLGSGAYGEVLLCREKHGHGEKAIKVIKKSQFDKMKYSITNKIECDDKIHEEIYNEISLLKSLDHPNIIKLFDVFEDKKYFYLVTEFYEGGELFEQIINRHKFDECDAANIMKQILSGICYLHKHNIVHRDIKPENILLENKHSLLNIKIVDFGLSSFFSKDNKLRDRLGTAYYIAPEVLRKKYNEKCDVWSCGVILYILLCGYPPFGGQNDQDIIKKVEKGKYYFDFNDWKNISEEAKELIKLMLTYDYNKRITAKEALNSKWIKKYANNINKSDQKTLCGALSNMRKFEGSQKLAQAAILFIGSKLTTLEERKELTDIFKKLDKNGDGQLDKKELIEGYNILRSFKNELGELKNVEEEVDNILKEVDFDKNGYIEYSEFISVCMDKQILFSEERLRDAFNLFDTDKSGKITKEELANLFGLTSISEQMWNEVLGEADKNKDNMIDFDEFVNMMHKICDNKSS

[6] = molecular target: Plasmodium falciparum protein kinase 6 (PK6, PF3D7_1337100) (UniProt Q8IDW1); assay: PfPK6 kinase inhibitors, biochemical, TCAMS library (AID 1159586); conditions: recombinant PfPK6, Kinase-Glo ATP depletion luminescence
Sequence of Plasmodium falciparum protein kinase 6 (PK6, PF3D7_1337100) (Q8IDW1 1-305): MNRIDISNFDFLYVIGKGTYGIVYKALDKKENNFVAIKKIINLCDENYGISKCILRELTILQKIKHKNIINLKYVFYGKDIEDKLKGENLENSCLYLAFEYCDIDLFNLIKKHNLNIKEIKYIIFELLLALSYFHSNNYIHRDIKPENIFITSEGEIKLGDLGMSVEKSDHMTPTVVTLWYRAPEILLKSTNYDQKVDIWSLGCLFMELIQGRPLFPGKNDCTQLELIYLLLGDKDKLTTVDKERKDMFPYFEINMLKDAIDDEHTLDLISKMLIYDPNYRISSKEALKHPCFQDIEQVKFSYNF

[7] = molecular target: Protein kinase 7 (PK7), Plasmodium falciparum 3D7 (PF3D7_0213400) (UniProt Q7YTF7); assay: inhibition of Plasmodium PK7 catalytic activity – biochemical, TCAMS antimalarial set, Kinase-Glo luminescence (AID 1159587); conditions: recombinant PfPK7, Kinase-Glo ATP depletion luminescence
Sequence of Protein kinase 7 (PK7), Plasmodium falciparum 3D7 (PF3D7_0213400) (Q7YTF7 1-343): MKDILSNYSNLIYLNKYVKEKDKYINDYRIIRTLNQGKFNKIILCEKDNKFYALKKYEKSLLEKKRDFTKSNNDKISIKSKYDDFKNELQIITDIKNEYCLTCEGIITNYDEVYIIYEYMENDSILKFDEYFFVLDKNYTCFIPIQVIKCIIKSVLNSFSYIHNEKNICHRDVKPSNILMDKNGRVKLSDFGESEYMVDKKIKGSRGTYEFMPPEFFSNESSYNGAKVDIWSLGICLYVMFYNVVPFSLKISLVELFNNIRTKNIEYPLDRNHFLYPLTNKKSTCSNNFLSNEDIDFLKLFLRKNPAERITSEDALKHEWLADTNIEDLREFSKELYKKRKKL

[8] = molecular target: Calcium-dependent protein kinase 4 (Plasmodium falciparum (isolate 3D7)) (UniProt Q8IBS5); assay: PfCDPK4 kinase inhibitors, biochemical, TCAMS library (AID 1159588; cut-off not given, nearly all actives have IC50 up to about 0.91 µM); conditions: recombinant PfCDPK4, Kinase-Glo ATP depletion luminescence
Sequence of Calcium-dependent protein kinase 4 (Plasmodium falciparum (isolate 3D7)) (Q8IBS5 whole entry, looked up): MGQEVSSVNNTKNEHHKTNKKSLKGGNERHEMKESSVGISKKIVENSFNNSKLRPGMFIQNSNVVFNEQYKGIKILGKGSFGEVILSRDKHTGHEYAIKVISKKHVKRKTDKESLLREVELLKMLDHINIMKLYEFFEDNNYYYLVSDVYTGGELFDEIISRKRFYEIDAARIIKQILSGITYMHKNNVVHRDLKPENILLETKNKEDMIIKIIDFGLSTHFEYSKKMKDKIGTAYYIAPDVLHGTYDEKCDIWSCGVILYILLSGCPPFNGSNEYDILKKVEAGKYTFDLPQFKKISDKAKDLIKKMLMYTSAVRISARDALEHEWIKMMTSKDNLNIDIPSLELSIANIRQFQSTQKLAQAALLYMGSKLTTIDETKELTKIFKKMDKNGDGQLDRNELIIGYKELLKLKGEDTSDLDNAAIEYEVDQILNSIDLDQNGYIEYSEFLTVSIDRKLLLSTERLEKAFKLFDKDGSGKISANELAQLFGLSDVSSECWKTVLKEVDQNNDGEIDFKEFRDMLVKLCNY

Compound	growth inhibition [1]	inhibition [2]	inhibition [3]	growth inhibition [4]	outcome [5]	outcome [6]	outcome [7]	outcome [8]
Cc1ccc(Nc2nnc(SCC(=O)Nc3ccc(CN4CCCC4)cc3)s2)cc1	-2%	4%	-2%	91% (active)	inactive	inactive	inactive	inactive
FC(F)(F)c1ccc(NC(=S)N2CCC(CCN3CCC(c4c[nH]c5ccccc45)CC3)CC2)cc1	37%	44%	0%	98% (active)	inactive	inactive	inactive	inactive
C=CCn1c(C)cc(C(=O)COc2ccc(S(=O)(=O)N3CCOCC3)cc2[N+](=O)[O-])c1C	5%	0%	3%	94% (active)	inactive	inactive	inactive	inactive
Fc1ccc(CNc2nc(-c3ccc(F)c(C(F)(F)F)c3)n(-c3cccc(C(F)(F)F)c3)n2)cc1	80% (active)	0%	-1%	95% (active)	inactive	inactive	inactive	inactive
CN1CCC(NCc2cccc(-c3ccc(S(=O)(=O)NCCc4ccccn4)cc3)c2)CC1	1%	10%	-1%	95% (active)	inactive	inactive	inactive	inactive
COc1ccc2ncc(F)c([C@@H](O)CN3CCC(NCc4ccc5c(c4)NCCS5)CC3)c2n1	69% (active)	77% (active)	-3%	99% (active)	inactive	inactive	inactive	inactive
O=c1[nH]c(NCCCNCc2cc3c(Cl)cc(Cl)cc3[nH]2)nc2ccccc12	4%	10%	-3%	91% (active)	inactive	inactive	inactive	inactive
CC(=O)Nc1ccc(C(=O)Nc2cccc(-c3cccc(-c4nc5ccccc5[nH]4)c3)c2)cn1	100% (active)	3%	-2%	101% (active)	inactive	inactive	inactive	inactive
CCC[C@]1(C)CSc2ccccc2[C@@H](c2ccccc2)N1	2%	60% (active)	-3%	87% (active)	inactive	inactive	inactive	inactive
COc1ccc(-c2cc(-c3ccc(S(C)(=O)=O)cc3)cnc2N)cn1	99% (active)	5%	0%	94% (active)	inactive	inactive	inactive	inactive
O=C(c1ccco1)N1CCN(c2nc(-c3ccc(Cl)cc3)nc3ccccc23)CC1	91% (active)	13%	5%	96% (active)	inactive	inactive	inactive	inactive
Cc1ccnc(-n2c(C)cc(C=C3SC(=Nc4ccccc4)N(Cc4ccco4)C3=O)c2C)c1	98% (active)	-5%	-1%	99% (active)	inactive	inactive	inactive	inactive
NC(=Nc1nc(-c2ccccn2)cc2ccccc12)c1cccc(Cl)c1	99% (active)	54% (active)	0%	101% (active)	inactive	inactive	inactive	inactive
CC(CNCc1cn(Cc2cc(Br)cc(Br)c2)c2ccccc12)CNc1cc(=O)c2ccccc2[nH]1 (stereo not drawn)	50% (active)	10%	6%	100% (active)	inactive	inactive	inactive	inactive
Cc1cccc2[nH]c(-c3cccc(-c4cccc(NC(=O)NCc5ccccc5)c4)c3)nc12	27%	12%	5%	94% (active)	inactive	inactive	inactive	inactive
CCN1CCc2nc3ccccc3c(C(=O)Nc3ccc(C#N)cc3)c2C1	72% (active)	24%	-1%	99% (active)	inactive	inactive	inactive	inactive
CCCn1c(Sc2ccc(C#N)c([N+](=O)[O-])c2)nnc1-c1ccc(N(C)C)cc1	98% (active)	18%	7%	97% (active)	inactive	inactive	inactive	inactive
CN1CCC(NCc2cccc(-c3ccc(S(=O)(=O)NCCN4CCCC4)c(F)c3)c2)CC1	-4%	14%	2%	91% (active)	inactive	inactive	inactive	inactive
Cc1cc(CNC(c2ccccc2)C2CCC2)cc(C)c1O (stereo not drawn)	48%	78% (active)	-2%	94% (active)	inactive	inactive	inactive	inactive
CN(C)c1ccc(-c2csc(C(=O)NCC3CCN(Cc4cccc(C(F)(F)F)c4)C3)c2)cc1 (stereo not drawn)	58% (active)	15%	-2%	97% (active)	inactive	inactive	inactive	inactive
COc1ccc2nc3cc(Cl)ccc3c(NCCN3CCN(C)CC3)c2c1	99% (active)	29%	2%	100% (active)	inactive	inactive	inactive	inactive

Compound	growth inhibition [1]	inhibition [2]	inhibition [3]	growth inhibition [4]	outcome [5]	outcome [6]	outcome [7]	outcome [8]
O=C(/C=C/c1ccsc1)N1CCC(CCN2CCC(c3c[nH]c4ccccc34)CC2)CC1	24%	37%	4%	88% (active)	inactive	inactive	inactive	inactive
CN(C)c1ccc2c(c1)Sc1cc(N(C)C)ccc1N2C(=O)CCCC(=O)O	81% (active)	-4%	-6%	96% (active)	inactive	inactive	inactive	inactive
COc1ccc2c(NN=Cc3ccccc3)cc(C)nc2c1	49%	-2%	-2%	100% (active)	inactive	inactive	inactive	inactive
CN(CCc1ccccc1)c1ncc(-c2cccc(CNCCC3CCCN3C)c2)cn1 (stereo not drawn)	98% (active)	99% (active)	-1%	92% (active)	inactive	inactive	inactive	inactive
CC(=O)Nc1ccc(CN2CCC(NC(=O)c3cc(-c4ccc(N(C)C)cc4)cs3)C2)cc1 (stereo not drawn)	1%	15%	5%	83% (active)	inactive	inactive	inactive	inactive
CC(CC(=O)NCC1(c2ccc(F)cc2Cl)CCOCC1)C(=O)c1ccc(Cl)cc1 (stereo not drawn)	91% (active)	6%	2%	99% (active)	inactive	inactive	inactive	inactive
O=C(NC1CCN(Cc2ccccc2)C1)c1ccc(Nc2ccc(Br)cc2)nc1 (stereo not drawn)	21%	19%	-1%	94% (active)	inactive	inactive	inactive	inactive
Cc1ccc2nc(C)n(C3CCN(C(=O)Cc4ccc(F)c(F)c4)CC3)c2c1	100% (active)	4%	0%	100% (active)	inactive	inactive	inactive	inactive
COc1ccc(CC2(c3ccc(F)cc3)N=C(N)N(CCCc3ccc4c(c3)OCO4)C2=O)cc1 (stereo not drawn)	97% (active)	60% (active)	3%	98% (active)	inactive	inactive	inactive	inactive
CCNc1cc(C(=O)N[C@@H](Cc2ccccc2)[C@H](O)CNC23CCC(CC2)CC3)cc(N2CCCCS2(=O)=O)c1	98% (active)	10%	4%	99% (active)	inactive	inactive	inactive	inactive
CCOc1ccc(C(=O)Nc2cc(Cl)ccc2O)cc1Cl	84% (active)	11%	0%	83% (active)	inactive	inactive	inactive	inactive
OC(CNCc1ccccc1OCc1ccccc1)c1cccc(I)c1 (stereo not drawn)	100% (active)	2%	-1%	100% (active)	inactive	inactive	inactive	inactive
CC1(C)N=C(N)N=C(N)N1OCCCc1c(Cl)cccc1Cl	97% (active)	71% (active)	3%	95% (active)	inactive	inactive	inactive	inactive
CN(c1ccccc1)c1ccnc(/N=C(\N)Nc2ccc(Cl)cc2)n1	6%	30%	-1%	87% (active)	inactive	inactive	inactive	inactive
CCOc1ccc2c(c1)OC(c1ccccc1)(C(F)(F)F)NC2=O (stereo not drawn)	98% (active)	-7%	-2%	100% (active)	inactive	inactive	inactive	inactive
Clc1ccc(CNc2ccnc(NCc3cccnc3N3CCCC3)n2)c(Cl)c1	53% (active)	37%	-5%	85% (active)	inactive	inactive	inactive	inactive
COc1ccccc1Nc1nc(NC2CCN(C)CC2)cc(-c2cccc(C(F)(F)F)c2)n1	71% (active)	100% (active)	-10%	95% (active)	inactive	inactive	inactive	inactive
O=C(NC1CCN(CCN2CCC(c3ccccc3C(F)(F)F)CC2)CC1)c1ccc(-c2ccc(Cl)cc2)cc1	68% (active)	39%	4%	101% (active)	inactive	inactive	inactive	inactive
Cc1cc(Cl)c(S(=O)(=O)NC2CCCC2)cc1OCC(=O)NC1CCCCC1	91% (active)	19%	-6%	97% (active)	inactive	inactive	inactive	inactive
CCCCCCN1CCC(NCc2cccc([N+](=O)[O-])c2)CC1	16%	-2%	0%	100% (active)	inactive	inactive	inactive	inactive
